# Sampled rows, rich in hits. Any-hit rate of the full collection: about 21%.
# TDP1 cell CPT: DT40-hTDP1 cell growth loss with CPT | Potency, µM (doses to about 46.2 µM), inactives show at the highest dose activity change, negative = growth inhibition, usual class: inhibitors | chicken DT40 Tdp1-/-;hTDP1 cells + 20 nM CPT, ATP luminescence, 48 h | actives 12% (n = 420,000) | AID 686979; note: potency is the fitted concentration of half-maximal effect; % is set by controls: 0 for no effect and ±100 for the full control effect; nearly all actives have a fitted effect of over 55% in size
#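 Chicken DT40 Tdp1-/- cells complemented with human TDP1, 400 cells/well, exposed to compounds plus 20 nM camptothecin for at least 48 h at 37 C; viability read as ATP content by CellTiter-Glo luminescence.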
# ClpP mod: qHTS Assay for Activators of ClpP | ATP-dependent Clp protease proteolytic subunit (Bacillus subtilis (strain 168)), P80244 | purified B. subtilis ClpP, FRET peptide cleavage, 20 min | Potency, µM (series often up to 57.5 µM), inactives show top-dose activity change, negative = active | actives 1.9% (n = 340,000) | AID 651965, 2013; active = well fitted falling curve with a large enough effect; inconclusive = small, poorly fitted or top-dose-only effect; inactive = no such curve, though single readings can be large or run the other way; note: potency is the fitted concentration of half-maximal effect; the source files actives as falling curves though it sought activators and does not explain the sign; nearly all actives have a fitted effect of over 65% in size
# Target sequence (P80244 whole entry, looked up): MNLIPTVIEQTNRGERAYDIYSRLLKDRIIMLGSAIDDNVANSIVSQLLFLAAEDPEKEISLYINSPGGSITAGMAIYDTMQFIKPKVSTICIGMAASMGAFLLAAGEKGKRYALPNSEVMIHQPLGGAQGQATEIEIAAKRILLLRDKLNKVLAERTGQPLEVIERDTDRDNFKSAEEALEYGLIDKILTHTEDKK
#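 Buffer: 100 mM Tris/HCl pH8, 100 mM KCl, 0.05% low protease BSA, 2.5% glycerol, 0.01% Tween-20. ClpP 10 microg/mL final; 20 min RT; delta FRET normalized to ADEP and DMSO controls.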
# D3 ag: agonists of human D3 dopamine receptor; actives 0.58% (n = 410,000); max activation, %; P35462; AID 652048; D3R DiscoveRx beta-arrestin cells, luminescence, 90 min; in the data active = max activation above about 30%; note: 0% is about no effect
# Target sequence (P35462 whole entry, looked up): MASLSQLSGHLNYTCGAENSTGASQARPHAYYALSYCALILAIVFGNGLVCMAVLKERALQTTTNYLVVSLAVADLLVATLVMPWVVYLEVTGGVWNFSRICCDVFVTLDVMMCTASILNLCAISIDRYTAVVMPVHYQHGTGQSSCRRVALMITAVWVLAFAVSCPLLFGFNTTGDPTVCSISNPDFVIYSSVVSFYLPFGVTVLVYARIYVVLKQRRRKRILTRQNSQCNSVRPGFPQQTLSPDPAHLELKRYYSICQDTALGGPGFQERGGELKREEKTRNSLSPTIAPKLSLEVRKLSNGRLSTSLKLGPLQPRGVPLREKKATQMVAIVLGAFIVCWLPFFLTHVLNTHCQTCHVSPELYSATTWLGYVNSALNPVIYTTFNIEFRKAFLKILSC
#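 Agonist-mode cell screen: cells plated at 1500/well and incubated overnight at 37 °C, then exposed to library compounds for 90 min at 37 °C. Detection reagent was added for 30–60 min at room temperature, and luminescence was read.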
# IL1B secr inh: blocks inflammasome-driven IL-1 beta release. THP-1 LPS/ATP IL-1B secretion, AlphaLISA, 16 h; stronger effect = lower value. activity change, % at 57.5 µM. actives 4.7% (n = 360,000); in the data active = activity change below about -50%; inconclusive = mostly about -30% to -49%; note: % is set by controls: 0 for no effect and ±100 for the full control effect
#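 Secreted IL-1B measured by AlphaLISA bead assay after 16 h compound exposure of THP-1 cells; compounds (final up to 57.5 uM) added 1 h before LPS (250 ng/mL) and ATP (1.25 mM) stimulation; lower signal means less secretion.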
# D3 antag: blocks the human D3 dopamine receptor. actives 2.5% (n = 360,000). P35462. AID 652054. D3R cells, DiscoveRx beta-arrestin luminescence, antagonist mode; stronger effect = lower value. max response, negative = inhibition, %; in the data active = max response below about -50%; inconclusive = no clear call, values can overlap the other calls; note: % is set by controls: 0 for no effect and ±100 for the full control effect
#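 Cells expressing the human receptor were seeded at 1500 cells/well, incubated overnight at 37 degrees C in 5% CO2, then exposed to library compounds with dopamine controls for 90 minutes at 37 degrees C before luminescent detection.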
# DT40 TDP1 no CPT: qHTS for Inhibitors of human tyrosyl-DNA phosphodiesterase 1 (TDP1): qHTS in cells in absence of CPT. DT40 Tdp1-/- hTDP1 cells, no CPT, ATP luminescence, 48 h. Potency, µM (top dose mostly 46.2 µM), for the others: at the top dose activity change, negative = growth inhibition, usual class: inhibitors. actives 15% (n = 420,000). AID 686978, 2013; note: potency is the fitted concentration of half-maximal effect; % is set by controls: 0 for no effect and ±100 for the full control effect; nearly all actives have a fitted effect of over 55% in size
#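 Stably hTDP1-transfected Tdp1-null chicken DT40 cells were treated with library compounds minus camptothecin and grown for at least 48 hr at 37 °C, after which cellular ATP was quantified by luminescence.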
# * = called active by the depositor; u = inconclusive; x = no result shown; [ ] = remark or other dose. Unless noted, calls come from the whole dose curve; as a rule, active = well fitted inhibition curve with a large enough effect; inconclusive = small, poorly fitted or top-dose-only effect; inactive = flat fitted curve, though single readings scatter.
SMILES,TDP1 cell CPT,ClpP mod,D3 ag,IL1B secr inh,D3 antag,DT40 TDP1 no CPT
CCOC(=O)C1CCN(C(=S)Nc2ccccc2)CC1,u,-2%,-11,-2,-18,8%
O=C(Nc1ccc2c(c1)OCO2)c1cc(C2CCCCN2C(=O)OCCF)on1 (configuration not stated),u,1%,1,11,4,u
Nc1ccc(N(c2ccccc2)c2ccc(N)cc2)cc1,16µM*,35µM*,3,17,-5,13µM*
CCOc1ccc(OCCC(=O)N2CCN(S(=O)(=O)c3cccc(F)c3)CC2)cc1,u,1%,-15,3,-7,u
CCOC(=O)c1cc(-c2ccc(F)cc2)n(CCC(=O)Nc2nc3ccc(OC)cc3s2)c1C,18µM*,-9%,-4,x,x,16µM*
COc1ccc(C(CNC(=O)Cc2ccc3ccccc3c2)N(C)C)cc1 (configuration not stated),3%,x,-6,-15,-19,-23%
Cc1cc(S(=O)(=O)N2CCCc3ccccc32)ccc1-n1cnnn1,u,x,-5,-9,-7,u
O=C(c1cc2cc(Cl)ccc2[nH]1)N1CCc2ccccc2C1,u,-1%,-2,8,-22,-46%
CC(C)(C)NC(=O)[C@H]1CC[C@H]2[C@@H]3CC=C4C=C(C(=O)O)CC[C@]4(C)[C@H]3CC[C@]12C,u,x,-3,x,x,u
Cn1ccnc1C1CCCCN1C(=O)CN1Cc2ccccc2OC(c2ccccc2F)C1 (configuration not stated),-11%[9.04 µM],x,x,x,x,u
Cc1cnc(NC(=O)C2CC(=O)N(c3ccc4c(c3)OCCO4)C2)s1 (configuration not stated),-3%,28µM*,4,-57*,19,-9%
COc1ccc(CN2C(=O)N(c3ccc(F)cc3)C(=O)C2CC(=O)Nc2ccccc2)cc1 (configuration not stated),13µM*,-1%,-3,x,x,13µM*
Cc1ccc(CSc2ccc3nnc(CCNS(=O)(=O)c4ccc(C)cc4)n3n2)cc1,16µM*,-5%,6,x,x,u
O=C(COc1cccc(Br)c1)N/N=C1\CCSC1,u,22µM*,8,22,7,-12%
CC(NC(=O)c1c(O)c2ccccc2[nH]c1=O)c1ccccc1 (configuration not stated),-8%,-27%,1,-2,1,4%
O=C(O)c1ccc(S(=O)(=O)NCC2CCCCC2)cc1,5%,x,-2,17,3,-8%
O=C(Nc1ccccc1)c1cc(S(=O)(=O)NCc2ccncc2)ccc1Cl,9.2µM*,-6%,11,3,0,8.2µM*
Cc1ccc(CSc2ncc(Cl)c(C(=O)NCCc3ccc(S(N)(=O)=O)cc3)n2)cc1,u,-2%,4,x,x,u
O=C(NC1CCS(=O)(=O)C1)c1cccc(S(=O)(=O)N2CCCC2)c1 (configuration not stated),9%,x,4,11,9,-19%
Cc1ccc(NC(=S)NCC2CCN(C(C)c3ccccc3)C2)cc1C (configuration not stated),23µM*,1%,-17,-29,-25,16µM*
COc1ccccc1N1CCN(c2nc3ccc(C)cc3nc2-n2nc(C)cc2C)CC1,23µM*,-2%,-10,x,x,21µM*
CCC1Nc2ncnc(N3CCN(c4ccccn4)CC3)c2N(Cc2ccc(Cl)cc2)C1=O (configuration not stated),u,-21%,-54,-59*,-104*,u
Cc1sc(NC(=O)/C=C/c2ccc3c(c2)OCO3)nc1-c1ccccc1,15µM*,-17%,4,-22,19,16µM*
NC(Cc1ccc(O)c(O)c1)C(=O)O (configuration not stated),3.7µM*,x,x,x,x,2.9µM*
Oc1ccc(Cl)cc1CNCc1ccc(F)cc1,u,0%,-43,-21,-81*,u
SMILES,TDP1 cell CPT,ClpP mod,D3 ag,IL1B secr inh,D3 antag,DT40 TDP1 no CPT
Cc1cccc(N2C(=O)C(CC(=O)Nc3cccc(F)c3)N(Cc3cccs3)C2=O)c1 (configuration not stated),u,1%,2,x,x,18µM*
CCc1ccc(NC(=O)CSc2nc3ncccc3[nH]2)cc1,u,-3%,-15,x,x,13µM*
Cc1cc(C)c(S(=O)(=O)N2CCC(N3CCN(Cc4ccc(F)cc4)C(=O)C3=O)CC2)c(C)c1,u,0%,-11,x,x,-23%
CCCN(CCC)S(=O)(=O)c1ccc(NC(=O)c2cc(C(=O)OC)cc([N+](=O)[O-])c2)cc1,23µM*,-2%,-5,11,-19,26µM*
CCOC(=O)c1ccc(NC(=O)CCS(=O)(=O)c2ccc(Br)s2)cc1,u,32µM*,-3,19,-2,18µM*
Cc1ccccc1Oc1ncnc2oc(-c3ccccc3)cc12,-26%,32µM*,2,-16,2,u
CC(C)(C)n1nnnc1C(c1ccncc1)N1CCN(C2CCCCC2)CC1 (configuration not stated),0%,1%,-4,13,14,0%
Cc1ccc(C(C(=O)NC2CCCCC2)N(C(=O)c2csnn2)c2ccccc2F)o1 (configuration not stated),-18%,x,0,-12,-15,u
CCc1ccc(OCC(=O)NNC(=O)c2cc(S(=O)(=O)N(C)C)ccc2N2CCCC2)cc1,-30%,x,-3,-14,1,-27%
CCCNC(=O)C1(C)CCCN(Cc2cc(-c3ccccc3)nn2C)C1 (configuration not stated),u,2%,-4,-8,-20,16µM*
CCC1CN(CC(=O)NCc2cccc(Br)c2)c2ccccc2S1 (configuration not stated),x,2%,0,x,x,x
CCCCn1c(N)c(N(CC)C(=O)c2cc(CC)c(C)s2)c(=O)[nH]c1=O,-1%,-2%,2,0,19,-7%
COc1ccc(/C=N/n2cnn(Cc3ccccc3Cl)c2=S)cc1OC,u,x,26,-55*,6,u
Cc1ccc2c(c1)-c1onc(C(=O)N3CCN(c4cc(C)ccc4C)CC3)c1CO2,x,44%,3,x,x,x
CCOC(=O)Cn1nc(Cc2ccccc2)c2ccccc2c1=O,-27%,3%,-7,11,-17,-28%
